Consider nine compounds from PubChem BioAssay (NCI).

Holding throughout (test): NCI-60 one-dose screen, 48 h (100 = growth as untreated, 0 = no growth, -100 = all killed)
Common to all, as to details: 10 µM unless noted

For assay [1], the system named is DU-145 prostate.
Assay [2] has as its system K-562 leukemia.
The test system of assay [3] is MALME-3M melanoma.
In assay [4] the test system is MDA-MB-231 breast.
Assay [5] concerns SF-268 CNS.
In assay [6] the test system is SF-295 CNS.
The subject of assay [7] is SF-539 CNS.
In assay [8] the test system is UACC-257 melanoma.
Assay [9] concerns M14 melanoma.
The subject of assay [10] is HCT-15 colon.
Assay [11] concerns HT29 colon.
The test system of assay [12] is SNB-75 CNS.
Assay [13] has as its system SNB-19 CNS.
In assay [14] the test system is PC-3 prostate.
Assay [15] deals with SK-MEL-5 melanoma.
In assay [16] the test system is UACC-62 melanoma.
Assay [17] concerns LOX IMVI melanoma.
Assay [18] has as its system SK-MEL-28 melanoma.
Assay [19] has as its system U251 CNS.

Molecules are shown by their SMILES. About 83,000 compounds went through this panel and 20% of them were active in at least one assay; those are over-represented in the sample as a whole.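 Interpretation: 100, growth as untreated; towards 0, rising growth inhibition; 0, no net growth; 0 to -100, cell death. Compounds scoring below 10 were considered active.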 Values without a mark were called inactive. Calls of active or inactive are those of the source.

Consider `O=C(NC(=S)Nc1ccc(Cl)cc1)c1ccccc1`, for which the growth in assay [1] was 103%; in assay [2], 73.2%; in assay [3] it was 112%; in [4] it was 96.3%; in [5], 114%; in assay [6], 85.5%. Moreover, the growth in [7] is 103%; in assay [8], 97%; in assay [9], 100%; in [10] it was 93.6%; in assay [11], 87%; in assay [12], 94.9%. Further, the growth in assay [13] is 105%; in assay [14], 105%; in assay [15], 102%; in [16] it was 85.5%; in [17] it was 106%; in assay [18], 96.2%.
Regarding `CC1(C)N=C(N)N=C(N)N1c1ccc(OCC(=O)Nc2ccccc2)c(Cl)c1`, the growth in [1] is 39.1%; in assay [2], 18.5%; in [3], 55.1%; in [4], 68.9%; in [5], 28%; in assay [6], 23.5%. In addition, the growth in [7] is 23.8%; in assay [8], -3.5% (active); in assay [9] it was 25.7%; in assay [10], 96.7%; in assay [11] it was 17.6%; in assay [12] it was 82.3%. Further, the growth was 49.4% in [13]; 41% in assay [19]; 14.8% in [14]; 26.6% in assay [15]; 18.2% in [16]; 22.4% in [17]. Also, in assay [18], the growth was 76.3%.
As for `CCC(C)Nc1ccc(N)cc1` (configuration not stated), the growth in assay [1] is 32.1%; in [2], 3.79% (active); in [3] it was -15.6% (active); in assay [4], 4.8% (active); in assay [5], 47%; in [6], 11.4%. Further, the growth in assay [7] is 47.5%; in assay [8] it was -43.1% (active); in assay [9], 31.9%; in assay [10], 30.5%; in assay [11], 7.64% (active); in assay [12], 29.8%. For the same compound, the growth in [13] was 30.6%; in assay [19], 10.3%; in assay [14], 6.03% (active); in [15], -6.02% (active); in assay [16], 30.3%; in assay [17], 5.41% (active). Further, the growth in [18] is 71.6%.
For `O=C1C(SCCO)=C(SCCO)C(=O)N1c1ccc(-c2ccccc2)cc1`, the growth in assay [1] was 27.1%; in assay [2], -0.074% (active); in assay [3], -44.5% (active); in assay [4] it was 95%; in [5], 41.1%; in assay [6], 103%. Besides, the growth in assay [7] is 104%; in assay [8] it was -5.64% (active); in assay [9], 85.7%; in assay [10], -21.6% (active); in [11] it was 70.2%; in [12], 71.9%. The growth was 106% in assay [13]; 60.2% in assay [19]; 93.3% in assay [14]; 103% in assay [15]; 62.5% in [16]; -45% (active) in assay [17]. The growth in [18] is -66.7% (active).
Turning to `CC(NCCC(c1ccccc1)c1ccccc1)c1ccccc1` (configuration not stated), the growth in [1] is 89.1%; in assay [2], -44% (active); in assay [3], 74.1%; in assay [4], 83.8%; in [5], 89.2%; in assay [6] it was 62.2%. Also, the growth was 94.7% in assay [7]; 64.4% in assay [8]; 71.8% in assay [9]; 75% in [10]; 13.1% in assay [11]; 87.3% in assay [12]. For the same compound, the growth in assay [13] is 90.7%; in assay [14], 48%; in assay [15], 85.8%; in assay [16] it was 93.3%; in [17], 74.6%; in assay [18], 75.5%.
Turning to `NC(CSC(c1ccccc1)(c1ccccc1)c1ccc(F)cc1)C(=O)O` (configuration not stated), the growth in assay [1] was -40.3% (active); in [2], -4.92% (active); in assay [3], 30.6%; in [4], -18.6% (active); in assay [5], 24.4%; in assay [6], 0.119% (active). The growth in assay [7] was -7.79% (active); in assay [8], -15.2% (active); in assay [9], -55.4% (active); in [10], 35.3%; in assay [11], 4.36% (active); in [12], -0.679% (active). For the same compound, the growth in assay [13] is 35.3%; in [19], 31.5%; in [14] it was 15.8%; in assay [16] it was 35.5%; in assay [17], 46.4%; in assay [18], 58.8%.
Turning to `CCOc1ccc(Cc2nccc3cc(OCC)c(OCC)cc23)cc1OCC`, the growth in [1] was 77.2%; in [2] it was 14.3%; in assay [3] it was 80.2%; in [4], 53.2%; in [5], 78%; in [6] it was 28%. Moreover, the growth was 65.9% in assay [7]; 69% in [8]; 70.8% in assay [9]; 59.8% in assay [10]; 25.2% in assay [11]; 99.6% in [12]. The growth in assay [13] was 62.5%; in assay [19] it was 62.8%; in [14], 52.9%; in [15], 47.1%; in assay [16] it was 50.7%; in [17], 53.8%. In addition, the growth in assay [18] is 91.7%.
For `O=C1c2ccccc2C(=O)c2c(NCCN=Cc3c(O)ccc4ccccc34)cccc21`, the growth was 51.7% in assay [1]; 77.7% in [2]; 113% in assay [3]; 84.4% in assay [4]; 82.3% in assay [5]; 65.1% in [6]. Also, the growth in assay [7] was 91.4%; in [8], -5.35% (active); in assay [9] it was 65.8%; in [10], 77%; in assay [11], 88%; in [12], 84%. Also, the growth is 84.9% in [13]; 84.5% in assay [14]; 86.7% in [15]; 85.8% in [16]; 66.7% in assay [17]; 117% in [18].
For `CCOC(=O)C(C)(CSSCC(C)(NC(=O)c1ccc2ccccc2c1)C(=O)OCC)NC(=O)c1ccc2ccccc2c1` (configuration not stated), the growth in assay [1] is 117%; in assay [2] it was 91.1%; in assay [3], 115%; in [4], 114%; in assay [5], 102%; in assay [6] it was 96.2%. In addition, the growth in [7] is 114%; in [8], -17.8% (active); in assay [9] it was 114%; in assay [10], 82.2%; in assay [11], 81.2%; in assay [12], 107%. Moreover, the growth in [13] was 86%; in assay [19], 94.8%; in assay [14] it was 108%; in assay [15], 109%; in [16] it was 96.1%; in assay [17], 89%. Besides, the growth in assay [18] was 132%.
